# Assay outcomes (PubChem)
# Anthrax LF inh2 = blocks Bacillus anthracis lethal factor protease | multiplex microsphere protease cleavage assay, LF | AID 588501 | inhibition, % at 10 µM | 0.12% of 360,000 active; further: plate controls were buffer without enzyme for full effect and enzyme alone for no effect
# BoNT-A LC inh2 = BoNT A light chain protease inhibition; 0.17% of 360,000 active; multiplex microsphere protease substrate cleavage, flow cytometry; inhibition, % at 10 µM; further: plate controls were buffer without enzyme for full effect and enzyme alone for no effect
# Autofluor counter = compound fluorescence in toxin protease inhibitor counterscreen; compound autofluorescence counterscreen, microsphere flow cytometry; active compounds read high; fluorescence intensity (concentration not given with the values); 3.1% of 360,000 active; in the data active means fluorescence intensity above about 16000; inconclusive means no clear call, values can overlap the other calls
# BoNT F protease = BoNT F light chain protease inhibition; Multiplex microsphere protease cleavage assay, flow cytometry; inhibition, % at 10 µM; 0.22% of 360,000 active; in the data active means inhibition above about 35%, passing the limit was not always enough; inconclusive means no clear call, values can overlap the other calls; further: plate controls were buffer without enzyme for full effect and enzyme alone for no effect
# MazF activator = MazEF (E. coli) toxin RNase activation; FAM/BHQ RNA-DNA oligo cleavage fluorescence, 5 h; 0.32% of 350,000 active; activation, % at 20 µM; in the data active means activation above about 50%
# Target sequence (P0AE70 whole entry, looked up): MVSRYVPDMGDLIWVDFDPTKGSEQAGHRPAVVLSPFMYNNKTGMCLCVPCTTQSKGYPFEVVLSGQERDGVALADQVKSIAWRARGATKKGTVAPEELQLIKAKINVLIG
# * marks the source's active call; other numbers are inactive results; ? = inconclusive; / = not tested or not shown; + = active, no number. Only some compounds are listed: those with a hit (about 3.7% of all), similar ones and a draw of the others. Unless noted, no stated cut-off is given here; in the data, active means inhibition above about 30%; inconclusive means no clear call, values can overlap the other calls; inactive means below that.
SMILES,Anthrax LF inh2,BoNT-A LC inh2,Autofluor counter,BoNT F protease,MazF activator
CC(O)C(NC=C1C(=O)OC(C)(C)OC1=O)C(=O)O (configuration not stated),8,-1,3349,-7,1
O=C(c1ccco1)c1cn(Cc2ccccc2)c2ccccc12,-1,0,3291,-4,10
Cc1ccc(C)c(-c2cc(C(=O)Nc3nccs3)c3ccccc3n2)c1,2,-1,24181*,-5,-6
O=C(COc1ccccc1F)Nc1nnc(-c2ccncc2)s1,-2,1,5917,-2,-15
O=S(=O)(c1ccc(F)cc1)c1nc(-c2ccccc2F)oc1N1CCCCC1,-6,?,20089*,3,-6
CC(C)CC(=O)CN1C(=O)C2(OCCO2)c2ccccc21,2,-2,23745*,-1,2
Brc1ccc(-c2nn3c(Cc4ccccc4)nnc3s2)o1,0,-1,3422,1,-1
COc1ccc(N(CC(O)CN2C(=O)NC(C)(C)C2=O)S(=O)(=O)c2ccccc2)cc1 (configuration not stated),0,-1,23290*,-2,-1
CC(C)(C)c1nc(CN2CCCCC2)cc(CN2CCCCC2)c1O,-6,0,4682,1,0
NC(=O)CSc1nnc(-c2ccncc2)o1,0,0,2154,1,2
Cc1cccc(NC(=S)NCc2ccccc2Cl)c1C,-13,2,4243,37*,6
CC(=O)c1c(C)[nH]c(C(=O)Nc2ccc(C)c(C)c2)c1C,-2,0,9203,-3,-11
CCC(=O)NC(c1ccc([N+](=O)[O-])cc1)c1c(O)ccc2ccccc12 (configuration not stated),-3,?,24260*,-5,3
CCOC(=O)COc1ccc(C(=O)NC2CCCCC2)cc1,2,?,20056*,5,-9
CCOC(=O)C1=C(C)NC2=C(C(=O)C(C(=O)OCC)C(c3ccco3)C2)C1c1ccccn1 (configuration not stated),-4,3,15333,0,63*
O=C(NNc1ccc([N+](=O)[O-])cc1)C12CC3CC(CC(C3)C1)C2,0,-1,20243*,-3,1
COCCCn1c(SCc2nnc(-c3ccc(OC)c(OC)c3)o2)nnc1-c1ccncc1,2,0,2806,5,1
COc1cccc(S(=O)(=O)N(C)C[C@H]2OCc3cnnn3CCCC(=O)N([C@@H](C)CO)C[C@@H]2C)c1,5,0,3704,4,4
CC1(C)CC(=O)C2=C(C1)NCN(Cc1ccccc1)C2,-13,0,16534*,-1,-15
CN(C(=O)COC(=O)COc1ccccc1F)C1CCS(=O)(=O)C1 (configuration not stated),-12,-4,5902,38*,7
N#Cc1ccccc1/C=N/Nc1nc(-c2ccccc2)c2cc(Cl)ccc2n1,-1,1,3917,6,-6
COc1ccc(C2C(=O)N(C3CCCCC3)CC(=O)N2CC2COc3ccccc3O2)cc1 (configuration not stated),-2,5,21276*,7,-1
COc1ccc(C(CNC(=O)C2CCN(S(=O)(=O)c3ccc(F)cc3)CC2)N(C)C)cc1 (configuration not stated),-2,3,3363,2,+
CCNC(=O)C1(C)CCN(Cc2csc(-c3ccccc3)n2)C1 (configuration not stated),-5,0,2978,2,/
COC(=O)C1=CN(Cc2ccc(OC)cc2)C=C(C(=O)OC)C1c1cc(OC)c(OC)c(OC)c1,-2,-2,3899,41*,6
SMILES,Anthrax LF inh2,BoNT-A LC inh2,Autofluor counter,BoNT F protease,MazF activator
Cn1c(=O)oc2cc(S(=O)(=O)NCCC(=O)NC3CCCc4ccccc43)ccc21 (configuration not stated),-3,-1,20326*,-2,3
CCOC(=O)C1CCCN(C(=O)c2ccc3nc(-c4cccc(OC)c4)oc3c2)C1 (configuration not stated),-2,3,4366,3,0
Cc1ccc([C@H]2C[C@H](O)[C@@H](n3cc(C4CC4)nn3)CN2Cc2cccs2)cc1,-8,0,3141,-7,-3
Cc1ccc(S(=O)(=O)N2CCN(C(=O)CN3C(=O)c4ccc([N+](=O)[O-])cc4C3=O)CC2)cc1C,/,/,/,/,7
Cc1ccc(CNC(=O)c2ccc(Br)o2)cc1,-6,0,5929,3,5
Cc1cccc(N2CCN(C(=O)c3ccc(S(=O)(=O)N(C)c4ccccc4)cc3)CC2)c1C,-4,0,3752,-1,-18
CC(=O)Nc1cccc(OCC(=O)Nc2ccccc2)c1,-14,0,7096,-3,5
O=C1CC(N2CCN(c3ccccn3)CC2)C(=O)N1c1ccc(F)cc1 (configuration not stated),-10,-1,3392,-4,-22
